{
  "source": "PubChem BioAssay AID2551",
  "about": "(National Center for Advancing Translational Sciences (NCATS), 2010)",
  "note": "Among all 310,000 compounds or so, about 17,000 (5.5%) were called active. Roughly 11% stayed inconclusive and do not appear here. The sample holds actives, similar compounds and a random draw of the others, so the mix is not that of the screen. Values without a mark were called inactive. The call rests on the fitted dose curve; in most records, active means well fitted inhibition curve with a large enough effect; inconclusive means small, poorly fitted or top-dose-only effect, or effect the other way; inactive means no such curve, though single readings can be large or run the other way. On the % scale 0 is the no-effect control and ±100 the full control effect; potency means the concentration at half of the fitted maximal effect.",
  "data": [
    {"molecular_target": "Nuclear receptor ROR-gamma (Mus musculus) (UniProt P51450)", "sequence (P51450 whole entry, looked up, the tested form may be a part)": "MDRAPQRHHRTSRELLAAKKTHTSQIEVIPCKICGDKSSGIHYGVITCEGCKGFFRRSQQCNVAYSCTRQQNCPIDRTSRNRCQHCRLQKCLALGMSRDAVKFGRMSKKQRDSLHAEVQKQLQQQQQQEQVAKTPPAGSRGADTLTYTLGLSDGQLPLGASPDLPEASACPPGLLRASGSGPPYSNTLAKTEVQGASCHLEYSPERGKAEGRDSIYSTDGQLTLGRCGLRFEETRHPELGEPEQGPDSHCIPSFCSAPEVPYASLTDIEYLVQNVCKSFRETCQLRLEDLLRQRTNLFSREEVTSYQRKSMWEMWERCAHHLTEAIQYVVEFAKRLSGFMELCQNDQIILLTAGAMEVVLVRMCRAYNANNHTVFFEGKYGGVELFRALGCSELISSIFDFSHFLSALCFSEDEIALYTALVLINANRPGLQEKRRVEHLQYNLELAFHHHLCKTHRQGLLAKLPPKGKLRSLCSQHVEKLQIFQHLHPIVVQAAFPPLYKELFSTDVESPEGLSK", "assay": "qHTS for inhibitors of ROR gamma transcriptional activity; further: nearly all actives have a fitted effect of over 60% in size", "settings": "Drosophila S2 Gal4-RORgamma UAS-luciferase reporter, 20 h; series mostly up to 53.6 µM; activity change, negative = inhibition: at the top concentration", "procedure,_shortened": "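Drosophila Schneider cells stably carrying a metallothionein-driven Gal4 DBD–ROR gamma fusion and a UAS-Photinus luciferase reporter were exposed to compound for 1 hr, then induced with copper sulfate (700 uM final) for 20 hr at ambient temperature before luminescence reading.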", "values": [
      {"smiles": "Nc1cc(N)nc(SCc2cccc(F)c2)n1", "activity change, negative = inhibition": "19.2%"},
      {"smiles": "COc1ccc(N2C(=O)C(Cc3ccccc3)NC2=S)cc1", "note": "(centres undefined)", "activity change, negative = inhibition": "-5.44%"},
      {"smiles": "Cc1cccc(-n2cc(CN3CCN(C(=O)c4ncn[nH]4)CC3)c(-c3cccc(F)c3)n2)c1", "activity change, negative = inhibition": "0.467%"},
      {"smiles": "COc1cc(NS(=O)(=O)c2ccc(NC(C)=O)cc2)cc(OC)c1", "activity change, negative = inhibition": "0%"},
      {"smiles": "CCc1ccc(C(=O)NC(=S)Nc2ccccc2N2CCOCC2)cc1", "Potency": "3.55 µM (active)"},
      {"smiles": "Cc1[nH]c2ccccc2c1/C=N\\NC(=O)Cn1nnc(-c2ccccc2)n1", "activity change, negative = inhibition": "7.95% [at 10 µM]"},
      {"smiles": "COc1ccc2c3c(c(=O)oc2c1)C1O[C@](CCCCN2C(=O)c4ccccc4C2=O)(Cc2c1ccc1ccccc21)O3", "activity change, negative = inhibition": "-28.3% [at 10 µM]"},
      {"smiles": "COc1cc2ccccc2cc1C(=O)Nc1ccccc1C", "activity change, negative = inhibition": "-19.4%"},
      {"smiles": "O=C(Nc1nnc(C2=COCCO2)o1)c1ccc([N+](=O)[O-])s1", "Potency": "2.82 µM (active)"},
      {"smiles": "CCCN1C2CCCC1CC(NC(=O)c1cccc(OC)c1)C2", "note": "(centres undefined)", "activity change, negative = inhibition": "-2.82%"},
      {"smiles": "CCOc1ccccc1CNS(=O)(=O)c1cc(-c2cc(C)no2)ccc1C", "activity change, negative = inhibition": "-15.7%"},
      {"smiles": "COc1ccc(CCNC(=O)Cc2ccc(C)cc2)cc1OC", "activity change, negative = inhibition": "-20.3%"},
      {"smiles": "COc1cc(CN2CCC(n3nccc3NC(=O)CCCc3ccccc3)CC2)ccc1O", "activity change, negative = inhibition": "24.6%"},
      {"smiles": "CCC(CC)c1nnc(NC(=O)C2CCN(C(=O)c3ccco3)CC2)s1", "activity change, negative = inhibition": "35.8%"},
      {"smiles": "Cc1cccc(NC(=O)Nc2nnc(-c3ccccc3)o2)c1", "activity change, negative = inhibition": "-2.44%"},
      {"smiles": "Cc1cc(-c2ccc(/C=N/n3cnnc3)o2)c([N+](=O)[O-])cc1C", "activity change, negative = inhibition": "33.2%"},
      {"smiles": "Cc1cc(OCC(=O)Nc2c(C)n(C)n(-c3ccccc3)c2=O)ccc1[N+](=O)[O-]", "activity change, negative = inhibition": "16.1%"},
      {"smiles": "Clc1ccc(C(Cn2ccnc2)OCc2ccsc2Cl)c(Cl)c1", "note": "(centres undefined)", "Potency": "12.6 µM (active)"},
      {"smiles": "O=C(CN1CCc2cc3c(cc2C1)OCCCO3)Nc1ccccc1", "activity change, negative = inhibition": "-0.965%"},
      {"smiles": "CCN(CC)S(=O)(=O)c1ccc(N2CCN(C)CC2)c(NC(=O)Nc2ccccc2F)c1", "activity change, negative = inhibition": "-26.7%"},
      {"smiles": "Cc1cccnc1NC(=O)Cn1c(=O)oc2ccccc21", "activity change, negative = inhibition": "13.7%"},
      {"smiles": "O=C1c2cccc3cc(Br)cc(c23)C(=O)N1Nc1ccccc1", "activity change, negative = inhibition": "-19.1%"},
      {"smiles": "COC(=O)c1ccc(Nc2ncnc3sccc23)cc1", "activity change, negative = inhibition": "38.8%"},
      {"smiles": "CCN(CC)CC(=O)Nc1sc2c(c1C(=O)c1ccccc1C)CCC2", "Potency": "7.08 µM (active)"},
      {"smiles": "Cc1ccc(-c2nc3ccccc3[nH]2)cc1NC(=O)c1sc2ccccc2c1Cl", "activity change, negative = inhibition": "-7.38%"},
      {"smiles": "COc1cc(OC)c(S(=O)(=O)Nc2ccccc2C(=O)O)cc1S(=O)(=O)Nc1ccccc1C(=O)O", "activity change, negative = inhibition": "21.8%"},
      {"smiles": "O=C(CCn1c(=S)[nH]c2cc3c(cc2c1=O)OCO3)NCc1ccc(Cl)cc1", "activity change, negative = inhibition": "-16.6%"},
      {"smiles": "CCOc1ccc2nc(/N=C/c3nc(-c4ccccc4)oc3O)sc2c1", "activity change, negative = inhibition": "-14.9% [at 10 µM]"},
      {"smiles": "O=C1C=C(c2ccc(Cl)cc2)C(=O)N1Nc1ccccc1", "Potency": "7.08 µM (active)"},
      {"smiles": "COc1cccc(N(CC(=O)NCc2ccccc2)C(=O)CCC(=O)Nc2nccs2)c1", "activity change, negative = inhibition": "-25.1%"},
      {"smiles": "NC(=O)c1c(NC(=O)c2ccccc2)sc2c1CCCC2", "activity change, negative = inhibition": "-16.4%"},
      {"smiles": "CC(=O)N(C)c1ccc(NC(=O)Nc2cccc3ccccc23)cc1", "activity change, negative = inhibition": "-22.6%"},
      {"smiles": "COc1cccc(NC(=O)CN(C)C(=O)c2ccccc2CCc2ccccc2)c1", "activity change, negative = inhibition": "30.3%"},
      {"smiles": "OC(COc1ccc(F)cc1Cl)CN1CCc2ccccc2C1", "note": "(centres undefined)", "activity change, negative = inhibition": "0.765%"},
      {"smiles": "CC1CN(CC(=O)NC(C)c2ccccc2)CC(C)O1", "note": "(centres undefined)", "activity change, negative = inhibition": "-6.55%"},
      {"smiles": "CCSc1nc(O)c(C(c2cccc(OC)c2)c2c(O)nc(SCC)[nH]c2=O)c(=O)[nH]1", "activity change, negative = inhibition": "-12.8%"},
      {"smiles": "CC(=O)/C(=N\\Nc1ccc(Cl)cc1Cl)Sc1cccc2cccnc12", "Potency": "3.16 µM (active)"},
      {"smiles": "COc1ccc(/C=C(/CC(=O)Nc2ccc(C)cc2)c2nc3ccccc3s2)cc1", "activity change, negative = inhibition": "33.7%"},
      {"smiles": "C=C(C)COc1ccc(-c2n[nH]c(C)c2-c2ccccc2OC)c(O)c1", "Potency": "14.1 µM (active)"},
      {"smiles": "Cc1cccc(NS(=O)(=O)c2cc(Cl)ccc2Cl)n1", "activity change, negative = inhibition": "-5.36%"},
      {"smiles": "NNC(=O)CSc1nnc(-c2ccccc2)n1-c1ccccc1", "activity change, negative = inhibition": "1.72%"},
      {"smiles": "O=C(NCCc1ccccc1)C1CC1", "activity change, negative = inhibition": "-14.5%"},
      {"smiles": "COc1ccc(CCNS(=O)(=O)c2ccc(Cl)s2)cc1OC", "activity change, negative = inhibition": "-6.22%"},
      {"smiles": "Cc1ccc(CSCC(N)C(=O)O)cc1", "note": "(centres undefined)", "activity change, negative = inhibition": "4.89%"},
      {"smiles": "Cc1ccc(OCCCC(=O)Nc2ccc(N3CCOCC3)cc2)cc1", "activity change, negative = inhibition": "-7.03%"},
      {"smiles": "CC(=O)Nc1ccc(Nc2ncnc3c2nnn3Cc2ccccc2Cl)cc1", "activity change, negative = inhibition": "-0.255%"},
      {"smiles": "COc1ccc(Cc2nc3ccc(C(=O)N4CCC(N(C)C)C4)cc3o2)cc1", "note": "(centres undefined)", "activity change, negative = inhibition": "6.86%"},
      {"smiles": "Cc1onc(-c2ccccc2)c1C(=O)NNC(=S)NC(=O)c1ccc(F)cc1", "Potency": "3.98 µM (active)"},
      {"smiles": "CN1CCN(C(=O)c2ccccc2NC(=O)COc2ccccc2Cl)CC1", "activity change, negative = inhibition": "7.86%"},
      {"smiles": "CN(c1ccccc1)S(=O)(=O)c1cc(C(=O)OCC(=O)N2CCN(C(=O)c3ccco3)CC2)ccc1Cl", "activity change, negative = inhibition": "11.3%"},
      {"smiles": "S=c1[nH]nc(COc2ccccc2)n1-c1ccccc1", "Potency": "3.98 µM (active)"},
      {"smiles": "Cc1ccc2c(c1)C(c1ccccc1)N(C(=O)c1ccc(F)cc1)CC(=O)N2", "note": "(centres undefined)", "activity change, negative = inhibition": "11.4%"},
      {"smiles": "O=C(COC(=O)Cc1ccc(F)cc1)Nc1cc(S(=O)(=O)N2CCOCC2)ccc1N1CCCC1", "activity change, negative = inhibition": "33.6%"},
      {"smiles": "COc1cccc(Cn2cc(/C=N/NC(=O)c3cc(O)cc(O)c3)c3ccccc32)c1", "activity change, negative = inhibition": "-0.821%"}
    ]}
  ]
}
